This is a sample that favours compounds with a hit; in the whole collection about 3.1% have one here.
GDH-TPI counter: GDH-TPI coupled enzyme inhibition counter-screen; GDH-TPI coupled enzyme counterscreen, NADH absorbance; hit rate 1.2% among 360,000; inhibition, % at 4.8 µM; AID 588335; in the data active means inhibition above about 30%;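 further: 0% = DMSO wells and 100% = wells lacking the enzyme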
FadD28 binding: M. tuberculosis FadD28 bisubstrate binding inhibition; FadD28 bisubstrate probe binding, fluorescence polarization; inhibition, % at 12.5 µM; hit rate 0.22% among 360,000; AID 588549; in the data active means inhibition above about 8.5%, passing the limit was not always enough; inconclusive means no clear call, values can overlap the other calls
3CLpro inhibitor: SARS-CoV 3CLpro protease inhibition. P0C6X7. inhibition, % at 6 µM. recombinant SARS-CoV 3CLpro, quenched FRET peptide cleavage. hit rate 0.14% among 290,000; in the data active means inhibition above about 12%
Mtb BioA inh: BioA (M. tuberculosis) enzyme inhibition; hit rate 0.096% among 360,000; purified M. tuberculosis BioA enzyme, plate reader; inhibition, % at 9.99 µM; in the data active means inhibition above about 40%; inconclusive means no clear call, values can overlap the other calls
Mtb FBA inh: inhibitors of M. tuberculosis fructose-bisphosphate aldolase | hit rate 2.3% among 360,000 | P9WQA3 | AID 588726 | inhibition, % at 1 µM | purified M. tuberculosis FBA, fluorescence read-out; in the data active means inhibition above about 27%;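 further: 0% = vehicle and 100% = reference inhibitor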
Target sequence (P9WQA3 whole entry, looked up): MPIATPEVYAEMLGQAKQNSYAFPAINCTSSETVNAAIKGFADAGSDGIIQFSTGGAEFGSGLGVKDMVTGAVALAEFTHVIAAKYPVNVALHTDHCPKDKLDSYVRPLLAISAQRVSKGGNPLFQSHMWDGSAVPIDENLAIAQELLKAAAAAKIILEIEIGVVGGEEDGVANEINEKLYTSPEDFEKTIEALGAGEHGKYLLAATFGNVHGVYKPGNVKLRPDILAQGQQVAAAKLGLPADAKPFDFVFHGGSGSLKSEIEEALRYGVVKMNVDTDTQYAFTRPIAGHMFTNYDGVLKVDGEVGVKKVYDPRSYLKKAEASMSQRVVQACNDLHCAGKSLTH
* hit, by the source's call; ? = inconclusive; . = not tested or not shown; + = active, no number.

SMILES	GDH-TPI counter	FadD28 binding	3CLpro inhibitor	Mtb BioA inh	Mtb FBA inh
COC(=O)CNC(=O)CSc1nc2sc(-c3ccccc3)cc2c(=O)n1-c1ccccc1	47*	-2	.	2	1
C[C@H]1CN([C@@H](C)CO)C(=O)c2cc(C#CC3CC3)cnc2O[C@H]1CN(C)C(=O)CC1CC1	.	.	.	0	.
C[C@H]1CN([C@@H](C)CO)C(=O)c2cc(C#CCN(C)C)cnc2O[C@@H]1CN(C)S(=O)(=O)c1ccccc1	.	.	.	1	.
Cc1cc2c(=O)n(NC(N)=O)c(C)nc2s1	-2	-4	-5	-1	150*
O=C1CN(C(=O)COC(=O)c2ccccc2NCc2ccco2)c2ccccc2N1	14	0	9	-1	61*
O=c1c2ccccc2[nH]c2ccccc12	4	0	5	0	139*
COCC(=O)Nc1ccc2c(c1)OC[C@H](C)N(CCc1ccccc1)C[C@@H](C)[C@@H](OC)CN(C)C2=O	.	.	.	1	.
C[C@@H]1CCCCO[C@@H](CN(C)C(=O)c2ccncc2)[C@@H](C)CN([C@@H](C)CO)C(=O)c2cc(NS(=O)(=O)c3ccccc3)ccc2O1	.	.	.	0	.
CCCNC(=O)N1[C@H](CNC(=O)CC)[C@H](c2ccc(C3=CCCC3)cc2)[C@@H]1CO	.	.	.	3	.
COc1ccc(/C=N/NC(=O)c2nc(-c3ccccc3)cc(-c3ccccc3)n2)cc1	32*	-4	5	0	1
Cc1c(-c2cccc(NC(=O)c3cccs3)c2)nc2ncccn12	11	-7	-2	.	+
O=c1cc(-c2ccc(O)cc2)oc2ccccc12	22	-2	3	0	3
O=C(/C=C/NCc1cccnc1)c1ccc(Br)cc1	54*	-2	.	.	-3
C[C@@H]1CN([C@@H](C)CO)C(=O)c2cc(NC(=O)CCN3CCOCC3)ccc2O[C@H]1CN(C)S(=O)(=O)c1ccc(Cl)cc1	.	.	.	0	.
Cn1c(C(=O)N2COCC2(C)C)cc2c(=O)n3ccccc3nc21	-4	0	-1	-1	+
COc1ccc(-c2nc(C#N)c(N3CCOCC3)o2)cc1OC	12	-4	-3	2	+
COc1ccc(NC(=O)C2CC(=O)N/C(=N/N=C/c3ccco3)S2)cc1 (stereo not given)	45*	-3	1	0	-2
O=C(O)c1cccc(CN2C(=O)S/C(=C/c3cccc([N+](=O)[O-])c3)C2=O)c1	44*	-2	-5	.	1
N#Cc1nc(Cc2ccccc2)oc1N1CCC(C(N)=O)CC1	2	0	-6	2	-2
COc1cccc(NC(=O)N2C[C@H](O)COC[C@H]3O[C@H](CC(=O)NCCCN4CCOCC4)CC[C@@H]32)c1	.	.	.	0	.
CN(C)S(=O)(=O)c1ccc(S(=O)(=O)Nc2ccc3c(c2)oc2ccccc23)cc1	9	0	11	0	-1
CC1(C)CC(=O)C=C(c2ccc(I)cc2)C1	0	-3	.	3	-2
Cc1cccn2c(=O)c(/C=C(\C#N)C(N)=O)c(N3CCN(Cc4ccc5c(c4)OCO5)CC3)nc12	16	-6	0	-2	33*
C[C@@H]1CN([C@@H](C)CO)C(=O)Cc2cc(NC(=O)CCC(F)(F)F)ccc2O[C@H]1CN(C)CC1CCCCC1	.	.	.	0	.
O=C(N/N=C/c1ccco1)c1cccc(NC(=O)c2ccccc2Cl)c1	32*	-8	-7	3	-1
SMILES	GDH-TPI counter	FadD28 binding	3CLpro inhibitor	Mtb BioA inh	Mtb FBA inh
O=C(c1ccccn1)N1C[C@H]2[C@@H](c3ccccc31)[C@@H](CO)N2C(=O)c1ccccn1	.	.	.	3	.
COc1ccc(CNC(=O)C[C@H]2CC[C@H]3[C@H](COc4ccc(NC(C)=O)cc4C(=O)N3C)O2)cc1	.	.	.	1	.
Cc1cc(C(=O)N/N=C/C=C/c2ccc(Br)cc2)n[nH]1	42*	-1	-3	0	0
Cc1ccc(C(=O)Nn2c(O)c(C=C3N=c4ccccc4=N3)sc2=S)cc1	11	2	1	-1	-11
Cn1c(=O)c2c(ncn2CC(=O)N/N=C/C=C/c2ccco2)n(C)c1=O	32*	0	5	.	-2
CC(Oc1ccc2ccc(=O)oc2c1)C(=O)NC1CCN(Cc2ccccc2)CC1 (stereo not given)	20	-2	-8	7	23
COc1ccc([Si](C)(C)[C@@H]2[C@@H](CCO)O[C@]3(C(=O)N(Cc4ccccc4)c4ccc(N5C(=O)c6cccc7cccc5c67)cc43)[C@H]2C)cc1	.	.	.	1	.
O=C(C[C@H]1CC[C@H]2[C@@H](COC[C@H](O)CN2Cc2cc(F)cc(F)c2)O1)NC1CCC1	.	.	.	0	.
O=C(O)c1ccc(N/N=C/C(Br)=C/c2ccccc2)cc1	66*	?	4	0	1
C[C@H](CO)N1C[C@H](C)[C@@H](CN(C)CC2CCCCC2)OCCCC[C@H](C)Oc2ccc(NC(=O)C3CCCCC3)cc2C1=O	.	.	.	-1	.
CCOc1ccc(-c2c(C(=O)N/N=C/c3ccco3)nnn2-c2nonc2N)cc1	43*	0	-4	-7	2
CCCC(=O)Nc1cccc(Oc2ccc3c(c2)C(=O)NC3=O)c1	9	0	4	13	1
N#C[C@@H]1[C@@H](c2ccccc2)[C@H](CO)N1C(=O)Nc1cccc(F)c1	.	.	.	35	.
COc1ccc(C(=O)N/N=C/c2ccc(OC)c(COc3ccccc3)c2)cc1	37*	-2	-5	-2	4
Cn1c(=O)c2cc(NC(=O)CCc3ccccc3)ccc2n1Cc1cccc(C(F)(F)F)c1	15	-3	.	-1	127*
COCC(=O)Nc1ccc2c(c1)C(=O)N(C)[C@H]1CC[C@@H](CC(=O)NCc3ccccc3Cl)O[C@H]1CO2	.	.	.	6	.
Cc1cccn2c(=O)c3cc(C(=O)NC4CCS(=O)(=O)C4)sc3nc12 (stereo not given)	27	-3	-2	-1	192*
Cc1cc(C(=O)N/N=C/c2cccn2C)no1	31*	-1	3	.	0
COc1ccc(N=CC2=C(O)CCCC2=O)cc1	37*	-3	0	-1	-2
COc1ccc(/C=N/NC(=O)c2cc(C)oc2C)cc1OCc1ccccc1	32*	-3	-5	0	-1
Cc1cc(=O)oc2c3c(cc(OCC(=O)N4CCC[C@H]4C(=O)O)c12)OC(C)(C)CC3	26	-3	3	0	+
COc1ccc(-c2c(-c3cc(OC)cc(OC)c3)n(C)c3ccc(-c4ccc5cc[nH]c5c4)cc23)cc1	35*	-3	.	-2	114*
CCOc1cc(C2C(C(=O)OC)=CN(Cc3ccc(Cl)cc3)C=C2C(=O)OC)ccc1O	-1	-7	5	.	5
O=C1C=CC(=O)c2c(O)c(CO)c(CO)c(O)c21	9	18*	.	.	2
Cc1onc(-c2ccccc2Cl)c1C(=O)Nc1ccc(-c2cn3cccnc3n2)cc1	31*	-6	-1	.	+
CCOc1ccc2nc(NCCNC(=O)c3cc(OC)c(OC)c(OC)c3)c(C#N)cc2c1	-8	-4	-1	.	1
COC(=O)c1cnn(-c2ccc(F)cc2F)c1/C=N/NC(N)=S	36*	-2	-1	4	-1
Cc1ccc(S(=O)(=O)Nc2ccc3c(c2)C(=O)N([C@@H](C)CO)C[C@@H](C)[C@H](CN(C)C(=O)NC(C)C)OCCCC[C@@H](C)O3)cc1	.	.	.	-1	.
COc1ccc(N2CCN(C(=O)c3ccc4[nH]c(C)c(C)c4c3)CC2)cc1	-1	-2	7	1	1

Compound activity: PubChem, several laboratories
